Results filed as inconclusive are left out. Entries that show only a call come without a potency. A number with no mark means an inactive call. Calls of active or inactive are those of the source. Calls come from the whole dose curve; as a rule, active = well fitted cell-killing curve with a large enough effect; inconclusive = small, poorly fitted or top-dose-only effect; inactive = no such curve, though single readings can be large or run the other way.

A short description of the experiment: qHTS of pediatric cancer cell lines to identify multiple opportunities for drug repurposing: Primary screen for Rh30 cells (AID 1347107). Note: nearly all actives have a fitted effect of over 75% in size. The following applies: Rh30 rhabdomyosarcoma viability, CellTiter-Glo luminescence, 48 h; series mostly up to 46 µM. The text has this:
Drug repurposing or repositioning has been offered as a strategy for drug development in oncology programs. This approach has special potential for childhood cancers and other rare or orphan diseases, where the expected return on new drug development has been a disincentive to pharmaceuticals.
In this project we exploit the poly-pharmacology of drugs to discover new indications via phenotypic screening of a panel of 19 well-characterized cell lines derived from solid tumors seen in children and adolescents. The goal is to identify approved drugs with previously unrecognized anticancer properties that has the potential to reveal new mechanisms and biological processes involved in carcinogenesis or drug resistance. We employed a titration-based paradigm (quantitative high-throughput screening or qHTS), where all compounds were tested at multiple concentrations for their effect on cell viability. Concentration-response curves (CRCs) were derived directly from the primary screen, and both potency and efficacy values were used to identify compounds with robust bioactivity profiles. We screened the NIH Chemical Genomics Center (NCGC) Pharmaceutical Collection (NPC) and Mechanism Interrogation Plate (MIPE) small molecule collections of approved and investigational compounds against these cell lines; and measured metabolically active cells after 48 hours of compound treatment as a proxy for cell viability.
Assay Submitter: Nathalia J. Martinez, National Center for Advancing Translational Sciences, National Institutes of Health, Rockville, MD, USA; email: natalia.martinez@nih.gov
[1] Shen, M et al. Quantitative high-throughput phenotypic screening of pediatric cancer cell lines identifies multiple opportunities for drug repurposing. Oncotarget 2017 Dec 19;9(4):4758-4772. PMID 29435139.
The cells were obtained from University of North Carolina (UNC), Pediatric Preclinical Testing Program (PPT), and Coriell Institute (CI).
qHTS cell viability assay:
Cells were assayed in growth media at a density of 500-1,000 cells/well. Five microliters of cells were dispensed into 1,536-well, white, solid-bottom, TC-treated plates (Greiner Bio One) using a multidrop dispenser and incubated at 37 degrees C, 5% CO2, under a humidified atmosphere for 5 hours. Twenty-three nanoliters of compounds and controls (neutral control DMSO or positive control bortezomib at final concentration of 2.3 µM) were subsequently transferred by Kalypsys pintool. For primary screens, the MIPE collection was tested at 11-point dilutions (final concentrations range from 0.78 nM to 46 µM) and the NPC collection at 8-point dilutions (final concentrations range from 0.59 nM to 46 µM). Compounds tested in follow-up screens were assayed at 11-point dilutions. Cells were incubated for 48 hours, followed by addition of 3 µL of CellTiter-Glo (Promega). After a 15 min incubation at room temperature, samples were analyzed for luminescence intensity using a ViewLux High-throughput CCD imager equipped with clear filters.
On to `CCCCOCCOCCOCc1cc2c(cc1CCC)OCO2`, for which the Potency result was “inactive”.

Take `c1ccc2c(c1)CCCC2C1=NCCN1` (stereo not given): the Potency result was “inactive”.

Consider `CC(N=C(NC#N)Nc1ccncc1)C(C)(C)C` (stereo not given), for which the Potency result was “inactive”.

`CC1=C(C)C(=O)C(CCCCC#CCCCC#CCO)=C(C)C1=O`: the Potency entry is “inactive”.

As for `CC(=O)[C@@]1(O)CC[C@H]2[C@@H]3CCC4=CC(=O)CC[C@]4(C)[C@H]3CC[C@@]21C`, the Potency result was “inactive”.

Consider `COC(=O)[C@@H](N)Cc1ccc(O)c(O)c1`, for which the Potency result is “inactive”.

For `COc1cc(C(=O)OCCCN2CCCN(CCCOC(=O)c3cc(OC)c(OC)c(OC)c3)CC2)cc(OC)c1OC`, the Potency result was “inactive”.

Regarding `Cc1nc2c([nH]1)c(=O)n(C)c(=O)n2Cc1ccco1`, the Potency result is “inactive”.

Consider `OCCN1CCN(CCCN2c3ccccc3C=Cc3ccccc32)CC1`, for which the Potency result is “inactive”.

Turning to `C=CCc1ccccc1OCC(O)CNC(C)C` (stereo not given), the Potency entry was “inactive”.

In the case of `CC(=O)Oc1cc(C(C)C)c(OCCN(C)C)cc1C`, the Potency result was “inactive”.

Take `COC(=O)C1=C(C)NC(C)=C(C(=O)OCCN(C)Cc2ccccc2)C1c1cccc([N+](=O)[O-])c1` (stereo not given): the Potency result was “inactive”.

With `COc1ccc(CN(CCN(C)C)c2ccccn2)cc1`, the Potency result was “inactive”.

On to `Cc1ccc(S(=O)(=O)NC(=O)NN2CCCCCC2)cc1`, for which the Potency entry was “inactive”.

As to `CCN1CCC[C@H]1CNC(=O)c1c(O)c(Cl)cc(Cl)c1OC`, the Potency result was “inactive”.

On to `CN/C(=C\[N+](=O)[O-])NCCSCc1ccc(CN(C)C)o1`, for which the Potency entry was “inactive”.

Regarding `Cc1cc(C)c(/C=C2\C(=O)Nc3ccccc32)[nH]1`, the Potency entry was “inactive”.

Take `Cc1nnc(SCC2=C(C(=O)O)N3C(=O)[C@@H](NC(=O)Cn4cnnn4)[C@H]3SC2)s1`: the Potency result is “inactive”.

In the case of `CCCCCCCC/C=C\CCCCCCCC(=O)NCc1ccc(O)c(OC)c1`, the Potency entry is “inactive”.

Regarding `CN(C)CC/C=C1\c2ccccc2COc2ccccc21`, the Potency result is “inactive”.

For `COc1ccc([C@@H]2Sc3ccccc3N(CCN(C)C)C(=O)[C@@H]2OC(C)=O)cc1`, the Potency entry was “inactive”.

Regarding `C[N+](C)(C)CCOC(N)=O`, the Potency entry was “inactive”.

Regarding `Cc1nc2ccccn2c(=O)c1CCN1CCC(C(=O)c2ccc(F)cc2)CC1`, the Potency result was “inactive”.

Regarding `CC(C)NCC(O)c1cc(O)cc(O)c1` (stereo not given), the Potency result was “inactive”.

As to `CC(C)[N+](C)(CCOC(=O)C1c2ccccc2Oc2ccccc21)C(C)C`, the Potency entry is “inactive”.

For `C#CCN(C)CCCOc1ccc(Cl)cc1Cl`, the Potency result was “inactive”.

For the compound `CSc1ccc(C(=O)c2[nH]c(=O)[nH]c2C)cc1`, the Potency entry was “inactive”.

Consider `NC/C=C/C(=O)O`, for which the Potency entry was “inactive”.

Turning to `O=C(O)CN(CCOCCOCCN(CC(=O)O)CC(=O)O)CC(=O)O`, the activity change, negative = cytotoxic was 25.4% [at 0.597 µM].

As for `OC(CCN1CCCCC1)(c1ccccc1)C1CCCCC1` (stereo not given), the Potency entry is “inactive”.

Take `CN(C(=O)CCCOc1ccc2[nH]c(=O)ccc2c1)C1CCCCC1`: the Potency entry was “inactive”.

Take `O=C(O)CCCCCCCC(=O)O`: the Potency result is “inactive”.

In the case of `C[N+](C)(C)CCOC(=O)CCC(=O)OCC[N+](C)(C)C`, the Potency entry was “inactive”.

Consider `CC(=O)OCC1=C(C(=O)O)N2C(=O)[C@@H](NC(=O)Cc3cccs3)[C@H]2SC1`, for which the Potency entry was “inactive”.

`CN(C)C(=O)Oc1ccc[n+](C)c1`: the Potency result was “inactive”.

As for `CCCN(CCC)CCc1cccc2c1CC(=O)N2`, the Potency result was “inactive”.

As to `NC(=O)c1cn(Cc2c(F)cccc2F)nn1`, the Potency result is “inactive”.

As to `COc1ccc(CCN(C)CCCC(C#N)(c2cc(OC)c(OC)c(OC)c2)C(C)C)cc1OC` (stereo not given), the Potency result was “inactive”.

Regarding `CCCN1C[C@H](CSC)C[C@@H]2c3cccc4[nH]cc(c34)C[C@H]21`, the Potency entry is “inactive”.

In the case of `NC(N)=N/N=C/c1c(Cl)cccc1Cl`, the Potency result was “inactive”.

(Values after PubChem BioAssay (NCATS).)
